{"source": "PubChem BioAssay (NCI)", "note": "Several values for one entry are separate records, joined by “and”; a condition that tells them apart may be missing. Identical values can stand only once. The panel holds about 83,000 compounds, 20% with a hit somewhere; the sample as a whole holds those more often.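 Note: values are percent growth. 100 is the growth of untreated cells, values between 100 and 0 indicate rising inhibition; between -100 and 0 indicates cell death.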 Activity calls are given as the source filed them. The calls were made as follows: active = growth percent below 10; inactive = the rest."}
{"tested_on": "TK-10 renal", "assay": "NCI-60 one-dose screen, 48 h (100 = growth as untreated, 0 = no growth, -100 = all killed)", "conditions": "10 µM unless noted"}
{"smiles": "O=[N+]([O-])c1cccc(-c2ncnc(-c3cccc([N+](=O)[O-])c3)n2)c1", "growth": "38.8% [100 µM] (inactive) and -100% [100 µM] (active)"}
{"smiles": "C=C1C(=O)OC2/C=C(/C)C3(O)OC(C)(CC(OC(=O)C(C)C)C12)CC3OC(C)=O", "note": "(stereo unspecified)", "growth": "-95.3% [100 µM] (active)"}
{"smiles": "CC1(C)CCCC(C)(C2CCC3(C)C2C(O)CC2C4(C)CCC(O)C(C)(C)C4C(O)CC23C)O1", "note": "(stereo unspecified)", "growth": "4.11% [100 µM] (active) and -96.5% [100 µM] (active)"}
{"smiles": "O=c1[nH]c(=O)n(C2CC(O)C(CO)O2)cc1Br", "note": "(stereo unspecified)", "growth": "67.2% [100 µM] (inactive) and 21% [100 µM] (inactive)"}
{"smiles": "NC1=NN(c2ccccc2)C2(c3ccncc3C(=O)O)C1C(N)=NN2c1ccccc1", "note": "(stereo unspecified)", "growth": "106% [100 µM] (inactive) and 9.31% [100 µM] (active)"}
{"smiles": "CC(=O)OC(C)c1cc2c(s1)C(=O)c1ccsc1C2=O", "note": "(stereo unspecified)", "growth": "-61.4% [100 µM] (active) and -100% [100 µM] (active)"}
{"smiles": "C[C@]12CC[C@@H]3c4cc(Br)c(O)c(Br)c4CC[C@H]3[C@@H]1CC(Br)C2=O", "note": "(stereo partly specified)", "growth": "-93.2% [100 µM] (active) and -97.6% [100 µM] (active)"}
{"smiles": "O=C1c2c(O)ccc(O)c2C(=O)c2c(NCCNC(=O)C(O)C(O)C(O)C(O)CO)ccc(NCCNC(=O)C(O)C(O)C(O)C(O)CO)c21", "note": "(stereo unspecified)", "growth": "-82.4% [100 µM] (active) and -95.9% [100 µM] (active)"}
{"smiles": "Cc1cc(-c2nc3ccccc3s2)ccc1N", "growth": "35.5% [100 µM] (inactive) and 15.8% [100 µM] (inactive)"}
{"smiles": "CCC1CC(C)C(O)/C=C/C=C/CC(C)OC(=O)CC(O)C(OC)C1OC1OC(C)CC(O)(C(C)=O)C1O", "note": "(stereo unspecified)", "growth": "62.1% [100 µM] (inactive) and 38.8% [100 µM] (inactive)"}
{"smiles": "CCOC(=O)CCCOc1cc(-c2ccccc2F)nc2cc3c(cc12)OCO3", "growth": "58.8% [100 µM] (inactive) and 0% [100 µM] (active)"}
{"smiles": "COC(=O)C(=O)C(C(=O)C(=O)Nc1ccccc1C(=O)OC)c1nc2ccc(C(=O)c3ccccc3)cc2[nH]c1=O", "note": "(stereo unspecified)", "growth": "82.4% [100 µM] (inactive) and 16.6% [100 µM] (inactive)"}
{"smiles": "COc1c2c(c(OC)c3c1c(=O)c1ccccc1n3C)OCO2", "growth": "54.2% [100 µM] (inactive)"}
{"smiles": "CCOc1cc2c(cc1O)C(=O)C[C@@H]1[C@@H]2CC[C@]2(C)[C@@H](O)CC[C@@H]12", "growth": "38.8% [100 µM] (inactive) and -2.4% [100 µM] (active)"}
{"smiles": "Nc1cc2c3c(cccc3c1)C(=O)N(c1ccc(OCCN3CCCC3)cc1)C2=O", "growth": "33.8% [100 µM] (inactive) and -100% [100 µM] (active)"}
{"smiles": "CCOC(=O)C1(C#N)C(=O)c2cc[n+](CC[n+]3ccc4c(c3)C(=O)C(C#N)(C(=O)OCC)C4=O)cc2C1=O", "note": "(stereo unspecified)", "growth": "141% [100 µM] (inactive) and 101% [100 µM] (inactive)"}
{"smiles": "Oc1ccc(/C=C/c2cc(O)cc3c2C(c2cc(O)cc(O)c2)C(c2ccc(O)c(O)c2)O3)cc1", "note": "(stereo unspecified)", "growth": "-15.5% [100 µM] (active) and -12.5% [100 µM] (active)"}
{"smiles": "Cc1c2c(c(O)c3c(O)cccc13)C(=O)C1(O)C(O)=C(C(=O)NCNc3ccc(C(N)=O)cn3)C(=O)C(N(C)C)C1C2", "note": "(stereo unspecified)", "growth": "-70% [100 µM] (active) and -74.7% [100 µM] (active)"}
{"smiles": "CCOC(=O)c1nc2cc(C(F)(F)F)ccc2nc1Nc1ccc(F)cc1", "growth": "42.7% [100 µM] (inactive) and 3.59% [100 µM] (active)"}
{"smiles": "CCCCOC(=O)C1CN2C(=NC1(C(F)(F)F)C(F)(F)F)Sc1ccccc12", "note": "(stereo unspecified)", "growth": "33.3% [100 µM] (inactive) and 71.4% [100 µM] (inactive)"}
{"smiles": "CCCCCCCCCCCCCC1=C(O)C(=O)C(CC2=C(O)C(=O)C(CCCCCCCCCCCCC)=C(O)C2=O)=C(O)C1=O", "growth": "33% [100 µM] (inactive) and -1.5% [100 µM] (active)"}
{"smiles": "Cc1ccc(NC(=S)C#N)c(C)c1", "growth": "93.1% [100 µM] (inactive) and 43.3% [100 µM] (inactive)"}
{"smiles": "CC(O)c1cc2c(s1)C(=O)c1ccsc1C2=O", "note": "(stereo unspecified)", "growth": "-46.9% [100 µM] (active) and -98.9% [100 µM] (active)"}
{"smiles": "CC(C)=CCC/C(C)=C/CC/C(C)=C/CSc1ccc(Cl)cc1C(=O)O", "growth": "-67.3% [100 µM] (active) and 28.4% [100 µM] (inactive)"}
{"smiles": "CC(C)(C)O/N=C/c1cc(NC(=S)c2ccsc2)ccc1Cl", "growth": "-90.2% [100 µM] (active) and -20.8% [100 µM] (active)"}
{"smiles": "O=C1C=C(Nc2ccc(S(=O)(=O)Nc3nccs3)cc2)c2ccccc2C1=O", "growth": "171% [100 µM] (inactive) and -86% [100 µM] (active)"}
{"smiles": "CC(=O)c1cc2c(s1)C(=O)c1sccc1C2=O", "growth": "-14.4% [100 µM] (active) and -100% [100 µM] (active)"}
{"smiles": "CN(C)CCNc1ccc(NCC[N+](C)(C)Cc2ccc([N+](=O)[O-])cc2)c2c1C(=O)c1ccccc1C2=O", "growth": "36.4% [25 µM] (inactive) and 2.65% [25 µM] (active)"}
{"smiles": "CCC/C(Cl)=N\\OC(=O)Nc1ccc(F)cc1", "growth": "-100% [100 µM] (active)"}
{"smiles": "CCOC(=O)/C(C#N)=C(/NNc1ccccc1)c1ccncc1C(=O)O", "growth": "79.5% [100 µM] (inactive) and -58% [100 µM] (active)"}
{"smiles": "CC(=O)c1cc2c(s1)C(=O)c1ccsc1C2=O", "growth": "-38.1% [100 µM] (active) and -100% [100 µM] (active)"}
